This is a sample that favours compounds with a hit; in the whole collection about 3.5% have one here.
LmPK inhibitor – qHTS Assay for Inhibitors of Leishmania Mexicana Pyruvate Kinase (LmPK). purified LmPK, Kinase-Glo ATP luminescence, 1 h. 0.37% of 290,000 active. Potency, µM (series often up to 57.5 µM), for the others: at the top dose activity change, negative = inhibition, actives largely listed as inhibitors; further: on the % scale 0 is the no-effect control and ±100 the full control effect
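Purified LmPK (0.1 nM) with 0.5 mM PEP and 0.1 mM ADP in imidazole buffer pH 7.2 with MgCl2/KCl, 1 h at room temperature. ATP formed was read by luciferase luminescence and normalized to no-enzyme and uninhibited controls.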
Tb PYK inh – qHTS of Trypanosoma Brucei Inhibitors | pyruvate kinase (Trypanosoma brucei), Q57TT1 | TbPYK enzyme, Kinase-Glo Plus ATP luminescence, 45 min | Potency, µM (top dose mostly 76.8 µM), inactives show top-dose activity, negative = inhibition, hits mostly inhibitors | 0.12% of 410,000 active; further: on the % scale 0 is the no-effect control and ±100 the full control effect; nearly all actives have a fitted effect of over 50% in size
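Screened from lowest to highest concentration, compounds were pinned into TbPYK/substrate mixtures, and ADP (130 uM final) was added. Plates sat at room temperature for 45 min prior to Kinase-Glo Plus detection by luminescence.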
Sm TGR block – qHTS Assay for the Inhibitors of Schistosoma Mansoni Peroxiredoxins; purified TGR, DTNB reduction, TNB absorbance 405 nm; Potency, µM (doses to about 114 µM), inactives show top-dose activity change, negative = inhibition, usual class: inhibitors; 3% of 360,000 active; AID 485364, 2010; further: on the % scale 0 is the no-effect control and ±100 the full control effect; nearly all actives have a fitted effect of over 60% in size
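TGR 20 nM + NADPH 100 uM (dispensed conc.), cpd preinc 15 min RT; start with NADPH (500 uM addition) then DTNB (15 mM addition). Kinetic TNB absorbance, 405 nm filter. Four-parameter Hill fit across titration.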
NS1 inh – qHTS Assay for Inhibitors of Influenza NS1 Protein Function. Potency, µM (series often up to 46.1 µM), for the others: top-dose activity, positive = more growth. 0.4% of 270,000 active. AID 2326, 2010; calls by dose curve; further: actives are rising curves; nearly all actives have a fitted effect of over 50% in size
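A cell-based growth assay was used: compounds that relieve NS1-induced slow growth of budding yeast raise OD600. Assay medium was yeast nitrogen base with ammonium sulphate and -URA supplement, pH 6.0, with 2% galactose.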
RE007 growth inh – qHTS Assay for Inhibitors of the HIV-1 protein Vpr. Potency, µM (titrated, usually from 92.2 µM), for the others: at the highest dose activity change, negative = less growth, actives largely listed as inhibitors. S. pombe RE007 Vpr strain, BacTiter-Glo ATP luminescence, 24 h. 0.21% of 360,000 active; active means well fitted falling curve with a large enough effect; inconclusive means small, poorly fitted or top-dose-only effect; inactive means no such curve, though single readings can be large or run the other way; further: on the % scale 0 is the no-effect control and ±100 the full control effect; nearly all actives have a fitted effect of over 50% in size
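Fission yeast RE007 carrying one integrated HIV-1 vpr copy, seeded at OD 0.01 in PMG+AL medium with 23 nL pinned compound. Grown 24 h at 30 degrees; viability read by BacTiter-Glo luminescence after 5 min.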
FBPA Giardia inh – qHTS Assay for Inhibitors of Fructose-1,6-bisphosphate Aldolase from Giardia Lamblia; A8B2U2; purified Giardia FBPA; Potency, µM (top dose mostly 59.6 µM), for inactives: at the top dose activity, negative = inhibition, usual class: inhibitors; 0.71% of 290,000 active; further: on the % scale 0 is the no-effect control and ±100 the full control effect; nearly all actives have a fitted effect of over 55% in size
Target sequence (A8B2U2 whole entry, looked up): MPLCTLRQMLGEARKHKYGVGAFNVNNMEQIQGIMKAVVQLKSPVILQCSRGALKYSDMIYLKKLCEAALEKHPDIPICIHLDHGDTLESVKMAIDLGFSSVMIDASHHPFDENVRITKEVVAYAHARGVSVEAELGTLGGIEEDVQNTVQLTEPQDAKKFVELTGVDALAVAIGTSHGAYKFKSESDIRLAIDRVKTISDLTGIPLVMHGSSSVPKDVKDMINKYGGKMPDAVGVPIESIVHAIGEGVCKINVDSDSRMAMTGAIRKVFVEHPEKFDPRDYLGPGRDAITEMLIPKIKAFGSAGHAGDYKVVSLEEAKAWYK
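40 nM FBPA preincubated 10 min at RT with compound (up to 57.5 uM final), then substrate plus GAPDH/TPI/NAD/arsenate coupling and diaphorase/resazurin added. Fluorescence read after 20 min at RT, 525/598 nm.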
Numbers without * were called inactive; ? = inconclusive; · = no result shown; ! = not active in a repeat; [ ] = another dose, or the depositor's remark. Unless noted, the call rests on the fitted dose curve; in most records, active means well fitted curve in the direction sought with a large enough effect; inconclusive means small, poorly fitted or top-dose-only effect, or another doubt; inactive means no such curve, though single readings can be large; an effect the other way counts as inactive or inconclusive. Potency means the concentration at half of the fitted maximal effect.

SMILES	LmPK inhibitor	Tb PYK inh	Sm TGR block	NS1 inh	RE007 growth inh	FBPA Giardia inh
COc1ccc(N2CCN(C(=O)CCCC(=O)c3ccccc3)CC2)cc1	-4.5%	-7.4%	2.9%	-25.8%	9.6%	-2.3%
Cn1c(=O)n(Cc2ccccc2Cl)c2ccccc21	2.7%	-22.0%	-11.0%	-0.5%	4.4%	5.9%
CC(=O)N1CCCc2cc(S(=O)(=O)N3CCCC(C(=O)N4CCN(c5ccccc5F)CC4)C3)ccc21 (stereo not drawn)	·	4.8%	-0.2%	·	·	·
O=C(O)c1ccccc1SC1CC(=O)N(c2cccc3ccccc23)C1=O (stereo not drawn)	7.0%	-26.2%	1.78µM*	-129.0%	7.94µM*	2.9%
COc1cc([C@@H]2Oc3cc(C4Oc5cc(O)cc(O)c5C(=O)[C@H]4O)ccc3O[C@H]2CO)ccc1O (stereo partly drawn)	·	4.5%	44.7µM*	·	18.5%	·
O=C(O)c1cccc2[nH]c(C(F)(F)F)nc12	-3.7%	-11.9%	8.3%	-2.4%	-4.0%	-24.7%
O=C(Nc1ccc(C(=O)N2CCCC(CO)C2)cc1)c1ccc(Br)o1 (stereo not drawn)	·	-3.9%	·	·	-1.7%	·
Cc1cc(N2CCOCC2)ccc1/C=C1/SC(=O)NC1=O	15.8µM*	?	6.3%	·	10.3%	10.4%
COC(=O)c1ccc([C@@H]2Nc3c(OC)ccc(C)c3[C@@H]3C=CC[C@@H]32)cc1	·	-10.8%	3.16µM*	·	·	·
CCN(CC)S(=O)(=O)c1cccc(C(=O)Nc2ccccc2C(=O)Nc2ccc(OC)cc2)c1	·	1.7%	2.7%	·	·	·
CC(C)(C)c1ccc(-n2nc(C#N)c(Cl)cc2=O)cc1	0.8%	-6.2%	8.91µM*	·	?	-5.3%
COc1cccc(NC(=O)CN(C)C(=O)c2cc(-c3ccc(C)o3)nc3ccccc23)c1	·	4.3%	14.1µM*	·	-6.2%	·
Cc1ccc(C)c(C(=O)CSc2nc(-c3ccccc3)nc3c2CCCC3)c1	·	-1.8%	-5.7%	·	·	·
CNS(=O)(=O)c1cc(-c2nnc(Nc3cc(C)ccc3C)c3ccccc23)ccc1C	·	-1.0%	1.5%	·	·	·
Cc1ccc(NC(=O)CCl)cc1S(=O)(=O)N1CCCCCC1	8.8%	1.4%	7.94µM*	·	1.2%	-3.0%
CCc1ccccc1N1CSC2=C(C#N)C(c3ccccc3F)CC(=O)N2C1 (stereo not drawn)	14.0%	8.91µM*	17.8µM*	0.891µM*	-13.7%	6.29µM*
CCCCOC(=O)c1ccc(NC(=O)c2cnc3ccc(C)cn3c2=O)cc1	·	2.0%	5.4%	·	·	·
COc1ccccc1-c1ccc(/C=C2/C=C(CC(C)C)OC2=O)o1	0.7%	-10.5%	35.5µM*	-18.1%	-25.8%	-8.8%
C=CCC(C=C)S(=O)(=O)c1ccc(C)cc1 (stereo not drawn)	0.8%	-8.1%	-19.8%	-10.3%	0.6%	0.0%
CCN(CC)CCNC(=O)CCCCn1c(=S)[nH]c2c([nH]c3ccc(OC)cc32)c1=O	2.82µM*	?	11.2%	-2.0%	8.4%	-9.3%
CCOC(=O)[C@]12Cc3ccc(C)cc3[C@H]1N(C1CCCCC1)C(=O)c1cc(OC)ccc12	·	-11.0%	·	·	15.8µM*	·
Cc1ccc(C(Nc2ccccn2)c2ccc3cccnc3c2O)cc1 (stereo not drawn)	·	35.3%	1µM*	·	·	·
Cc1ccc(C(=O)NC(=C(Cl)Cl)S(=O)(=O)c2ccc(Cl)cc2)cc1	7.2%	0.0%	·	2.5%	0.4%	2.6%
O=C(NC(=S)NNS(=O)(=O)c1ccccc1)c1ccccc1[N+](=O)[O-]	7.8%	-10.5%	28.2µM*	-5.3%	-7.2%	14.9%
CC(C)CC(NC(=O)/C(=C\c1ccco1)NC(=O)c1ccco1)C(=O)O (stereo not drawn)	19.2%	-11.0%	35.5µM*	7.4%	-8.7%	-12.3%
SMILES	LmPK inhibitor	Tb PYK inh	Sm TGR block	NS1 inh	RE007 growth inh	FBPA Giardia inh
Cc1cc(C)nc(NN=CC2=C(N3CCOCC3)/C(=C/c3ccc(Cl)cc3)CC2)n1	·	2.6%	·	·	-4.5%	·
CCOC1=CC2=C(C(=O)C(Cl)=CC2=O)[C@@H]2CN(S(=O)(=O)c3ccc(C)cc3)[C@@H](c3ccccc3)[C@H]12	·	2.51µM*	·	·	6.2%	·
CNC(=O)c1cc2cc(OC)ccc2n1CCN(Cc1ccccc1)Cc1ccccc1	1.3%	1.4%	7.0%	-7.6%	2.0%	-7.5%
Cc1ccnc(NC(c2cccc(O)c2)c2ccc3ccc(C)nc3c2O)c1 (stereo not drawn)	·	14.4%	1.58µM*	·	·	·
Cc1cc(C)cc(N2C(=O)CSC23C(=O)N(CC(=O)NC2CCCCC2)c2ccccc23)c1 (stereo not drawn)	·	2.4%	-7.5%	·	·	·
Cn1cccc1/C=C1\SC(=S)N(NC(=O)c2ccccc2O)C1=O	-0.9%	-14.9%	-6.1%	-7.2%	-4.2%	-17.9%
CSC1=NC(C)(C)C=C(/C=C/c2ccc(Cl)cc2Cl)N1	-0.5%	-5.5%	20µM*	·	-12.6%	-23.3%
Cc1cc(C)nc(N/N=C/C2=C(N3CCOCC3)C(=C\c3ccc(Cl)cc3)/CC2)n1	-0.9%	-12.3%	31.6µM*	25.2%	-6.3%	-13.2%
Cc1ccc(-c2cc(C(=O)NCCCn3ccnc3)c3cc(Br)ccc3n2)o1	-24.0%	?	1.58µM*	-30.7%	-8.4%	-1.8%
CCCN1Cc2cccc(C(=O)Nc3ccccc3C(=O)OC)c2C1=O	·	-5.9%	17.9%	·	·	·
CO[C@H]1/C=C\C=C(\C)C(=O)NC2=CC(=O)C(NCCN(C)C)=C(C[C@@H](C)C[C@H](OC)[C@H](O)[C@@H](C)/C=C(/C)[C@@H]1OC(N)=O)C2=O	·	3.6%	·	·	·	·
O=Cc1cccc(Oc2ncccn2)c1	6.5%	0.3%	2.9%	·	1.9%	0.1%
Cc1ccc(NC(=O)CSc2nc(-c3cccs3)nc3cc(=O)[nH]n23)cc1	·	-4.9%	11.9%	·	·	·
CCOC(=O)CC(S(=O)(=O)c1ccccc1)S(=O)(=O)c1ccccc1	·	-4.7%	·	·	2µM*	·
CCOC(=O)c1ccc([N+](=O)[O-])c(CS(=O)(=O)c2ccc(Cl)cc2)c1	-0.3%	0.7%	14.1%	5.3%	3.8%	9.4%
CCCC1=C/C(=C/c2ccc(-c3ccccc3OC)o2)C(=O)O1	-0.1%	-13.9%	22.4µM*	-3.9%	·	-3.1%
O=C1NC(=S)S/C1=C\C=C\c1ccc([N+](=O)[O-])o1	-12.7%	-19.5%	2.24µM*	-104.7%	39.8µM*	-19.5%
CCOc1ccccc1NC(=O)Cn1ncc2c(=O)oc3ccc(C)cc3c21	·	-5.6%	-8.3%	·	·	·
